Data published in PubChem BioAssay AID1159580 (chemical genetic matrix, 2015).
Screen size: about 5,500 compounds; about 2,000 (36%) were called active. Inconclusive results (about 18%) are left out. Rule as the data show it: active = normalized growth mostly below about 0.91 (no sharp cut-off); inconclusive = no clear call, values can overlap the other calls; inactive = mostly above about 0.92. Some of the results follow.

Assay: chemical genetic growth profiling, strain panel (AID 1159580);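 also: tested at 20 µM; growth read once vehicle control cultures reached saturation at 30 °C; 1 = growth at the plate median or of vehicle wells; lower values mean less growth of the strain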
Conditions: growth OD

Measured: normalized growth

CNC(Cc1c[nH]c2ccccc12)C(=O)O (centres undefined)
inactive: S. cerevisiae deletion strains, locus YJR066W, strain TOR1, hits give low values 0.932 | S. cerevisiae deletion strains, locus YKL009W, strain mrt4, hits give low values 0.99 | S. cerevisiae deletion strains, locus YKL068W, hits give low values 0.992 | S. cerevisiae deletion strains, locus YKL085W, strain MDH1 (second series), hits give low values 0.983 | S. cerevisiae deletion strains, locus YKL085W, strain MDH1, hits give low values 0.983 | S. cerevisiae deletion strains, locus YKL160W, strain elf1, hits give low values 0.973 | S. cerevisiae deletion strains, locus YKR001C, strain vps1, hits give low values 1 | S. cerevisiae deletion strains, locus YKR026C, strain gcn3, hits give low values 0.975 | S. cerevisiae deletion strains, locus YKR091W, strain srl3, hits give low values 0.976 | S. cerevisiae deletion strains, locus YLL001W, strain dnm1, hits give low values 0.972 | S. cerevisiae deletion strains, locus YLL026W, hits give low values 0.974 | S. cerevisiae deletion strains, locus YLL041C, strain sdh2, hits give low values 0.981 | S. cerevisiae deletion strains, locus YLR027C, strain aat2, hits give low values 0.965 | S. cerevisiae deletion strains, locus YLR039C, strain RIC1, hits give low values 1.03 | S. cerevisiae deletion strains, locus YLR058C, strain SHM2, hits give low values 0.989 | S. cerevisiae deletion strains, locus YLR102C, strain apc9, hits give low values 0.995 | S. cerevisiae deletion strains, locus YLR113W, strain HOG1, hits give low values 1.07 | S. cerevisiae deletion strains, locus YLR221C, strain rsa3, hits give low values 1.01 | S. cerevisiae deletion strains, locus YLR258W, strain gsy2, hits give low values 0.99 | S. cerevisiae deletion strains, locus YLR262C, strain YPT6 (second series), hits give low values 1.01 | S. cerevisiae deletion strains, locus YLR262C, strain YPT6, hits give low values 1.01 | S. cerevisiae deletion strains, locus YLR268W, strain sec22, hits give low values 1.03 | S. cerevisiae deletion strains, locus YLR320W, strain mms22, hits give low values 1.02 | S. cerevisiae deletion strains, locus YLR330W, strain CHS5, hits give low values 0.987 | S. cerevisiae deletion strains, locus YLR342W, strain FKS1 (second series), hits give low values 0.957 | S. cerevisiae deletion strains, locus YLR342W, strain FKS1, hits give low values 0.989 | S. cerevisiae deletion strains, locus YLR357W, strain rsc2, hits give low values 0.951 | S. cerevisiae deletion strains, locus YLR370C, strain arc18, hits give low values 0.987 | S. cerevisiae deletion strains, locus YLR371W, strain rom2, hits give low values 0.969 | S. cerevisiae deletion strains, locus YLR384C, strain iki3, hits give low values 1.01 | S. cerevisiae deletion strains, locus YLR418C, strain cdc73, hits give low values 0.983 | S. cerevisiae deletion strains, locus YML016C, strain PPZ1, hits give low values 0.984 | S. cerevisiae deletion strains, locus YML032C, strain rad52, hits give low values 0.963 | S. cerevisiae deletion strains, locus YML120C, strain ndi1, hits give low values 0.983 | S. cerevisiae deletion strains, locus YML124C, strain tub3, hits give low values 0.994 | S. cerevisiae deletion strains, locus YMR058W, strain fet3, hits give low values 0.981 | S. cerevisiae deletion strains, locus YMR078C, strain ctf18, hits give low values 0.984 | S. cerevisiae deletion strains, locus YMR125W, strain sto1, hits give low values 0.973 | S. cerevisiae deletion strains, locus YMR129W, hits give low values 0.988 | S. cerevisiae deletion strains, locus YMR205C, strain PFK2, hits give low values 0.965 | S. cerevisiae deletion strains, locus YMR223W, strain ubp8, hits give low values 0.972 | S. cerevisiae deletion strains, locus YMR231W, strain pep5, hits give low values 0.976 | S. cerevisiae deletion strains, locus YMR263W, strain SAP30, hits give low values 0.982 | S. cerevisiae deletion strains, locus YMR307W, strain GAS1, hits give low values 0.902 | S. cerevisiae deletion strains, locus YNL067W, strain RPL9B, hits give low values 0.988 | S. cerevisiae deletion strains, locus YNL071W, strain lat1, hits give low values 0.989 | S. cerevisiae deletion strains, locus YNL128W, strain TEP1, hits give low values 0.983 | S. cerevisiae deletion strains, locus YNL153C, strain GIM3, hits give low values 0.976 | S. cerevisiae deletion strains, locus YNL183C, strain NPR1, hits give low values 0.993 | S. cerevisiae deletion strains, locus YNL209W, strain ssb2, hits give low values 0.982 | S. cerevisiae deletion strains, locus YNL233W, strain BNI4, hits give low values 1 | S. cerevisiae deletion strains, locus YNL248C, strain rpa49, hits give low values 0.962 | S. cerevisiae deletion strains, locus YNL250W, strain rad50, hits give low values 0.961 | S. cerevisiae deletion strains, locus YNL271C, strain bni1, hits give low values 0.994 | S. cerevisiae deletion strains, locus YNL298W, strain CLA4, hits give low values 0.987 | S. cerevisiae deletion strains, locus YNL307C, strain MCK1, hits give low values 0.988 | S. cerevisiae deletion strains, locus YNL322C, strain KRE1 (second series), hits give low values 0.986 | S. cerevisiae deletion strains, locus YNL322C, strain KRE1, hits give low values 0.985 | S. cerevisiae deletion strains, locus YNR049C, strain mso1, hits give low values 0.978 | S. cerevisiae deletion strains, locus YNR052C, strain pop2, hits give low values 0.983 | S. cerevisiae deletion strains, locus YOL012C, strain htz1 1.5 | S. cerevisiae deletion strains, locus YOL147C, strain pex11, hits give low values 1.01 | S. cerevisiae deletion strains, locus YOR001W, strain rrp6, hits give low values 0.975 | S. cerevisiae deletion strains, locus YOR061W, strain CKA2, hits give low values 0.961 | S. cerevisiae deletion strains, locus YOR069W, strain VPS5, hits give low values 0.999 | S. cerevisiae deletion strains, locus YOR070C, strain gyp1, hits give low values 1 | S. cerevisiae deletion strains, locus YOR080W, strain dia2, hits give low values 0.99 | S. cerevisiae deletion strains, locus YOR083W, strain WHI5, hits give low values 0.975 | S. cerevisiae deletion strains, locus YOR106W, strain vam3, hits give low values 0.96 | S. cerevisiae deletion strains, locus YOR136W, strain idh2, hits give low values 0.991 | S. cerevisiae deletion strains, locus YOR144C, strain elg1, hits give low values 0.988 | S. cerevisiae deletion strains, locus YOR184W, strain ser1, hits give low values 0.985 | S. cerevisiae deletion strains, locus YOR231W, strain MKK1, hits give low values 1 | S. cerevisiae deletion strains, locus YOR265W, strain rbl2, hits give low values 0.974 | S. cerevisiae deletion strains, locus YOR270C, strain vph1, hits give low values 0.972 | S. cerevisiae deletion strains, locus YOR290C, strain snf2, hits give low values 0.934 | S. cerevisiae deletion strains, locus YOR316C, strain cot1, hits give low values 0.991 | S. cerevisiae deletion strains, locus YPL051W, strain arl3, hits give low values 0.99 | S. cerevisiae deletion strains, locus YPL055C, strain LGE1, hits give low values 0.953 | S. cerevisiae deletion strains, locus YPL078C, strain atp4, hits give low values 0.959 | S. cerevisiae deletion strains, locus YPL106C, strain sse1, hits give low values 0.985 | S. cerevisiae deletion strains, locus YPL240C, strain hsp82, hits give low values 0.989 | S. cerevisiae deletion strains, locus YPL256C, strain CLN2, hits give low values 0.978 | S. cerevisiae deletion strains, locus YPR119W, strain clb2, hits give low values 0.997 | S. cerevisiae deletion strains, locus YPR141C, strain kar3, hits give low values 0.986 | S. cerevisiae deletion strains, locus YPR163C, strain tif3, hits give low values 0.993 | S. cerevisiae deletion strains, locus YPR167C, strain met16, hits give low values 0.992 | S. cerevisiae deletion strains, strain wtn01, hits give low values 1.02 | S. cerevisiae strains, strain wild type, hits give low values 1
